Assay results as given in PMC4552634, “A New Set of Chemical Starting Points with Plasmodium falciparum Transmission-Blocking Potential for Antimalarial Drug Discovery” (PLoS ONE, 2015).
The campaign covered roughly 13,000 compounds. About 3,200 (25%) showed an effect of 50% or more. Some of the results follow.

Tested on: P. falciparum stage V gametocytes
Parameters: BacTiter-Glo ATP luminescence viability of purified stage V gametocytes in 384-well plates, per cent inhibition versus DMSO
Settings: 48 h, 5 µM; inhibitor

Row | Structure (SMILES) | % Inhibition
1 | CCCc1c(Cl)cc(CNCCCNc2nc3ccncc3[nH]2)cc1Cl [TCMDC-140509] | 47.86%
2 | CC(=NNC(=S)NC(C)(C)C)c1ccccn1 [TCMDC-137783] | 15.81%
3 | COc1ccccc1Cc1c(C)nc2nc(N)nc(N)c2c1C [TCMDC-137247] | 65.53%
4 | Cc1cccc(C(=O)Nc2ccnc(N(C)C3CCN(CC(C)C)CC3)c2)c1 [TCMDC-135023] | -10.51%
5 | O=C(Cc1ccc(Cl)cc1)NC1CCN(c2ccnc3cc(Cl)ccc23)C1 (stereo not drawn) [TCMDC-133399] | -11.42%
6 | Nc1ncc(Cc2ccc3c(ccc4ccccc43)c2)c(N)n1 [TCMDC-137874] | 19.52%
7 | COc1ccc(NC(=O)c2ccc(-c3nc(-c4cccc(C(F)(F)F)c4)cs3)cc2)cc1N1CCN(C)CC1 [TCMDC-138686] | 5.66%
8 | O=c1ccc2ccc(O)c(O)c2o1 [TCMDC-125839] | -8.739%
9 | O=S(=O)(NCCN1CCCC1)c1ccc(-c2ccc(CNC3Cc4ccccc4C3)cc2)cc1 [TCMDC-132229] | 60.05%
10 | CCn1ccc2c(N3CCCS3(=O)=O)cc(C(=O)N[C@@H](Cc3ccccc3)[C@H](O)CNC(C)(C)c3cccc(OC)c3)cc21 [TCMDC-134672] | 43.65%
11 | c1ccc(-c2cc(NCCCCCCCCNc3cc(-c4ccccc4)nc4ccccc34)c3ccccc3n2)cc1 [TCMDC-137983] | 96.95%
12 | Fc1ccc2nc(-c3cccc(-c4cccc(CN5CCN(c6cnccn6)CC5)c4)c3)[nH]c2c1 [TCMDC-132676] | -22.96%
13 | O=C(Cc1cccnc1)N(Cc1ccc(-c2ccc(CNCc3cccnc3)cn2)cc1)C1CCN(Cc2ccccc2)CC1 [TCMDC-141503] | 73.31%
14 | O=C(/C=C/c1ccc(Cl)c(Cl)c1)NCCCCCN1CCCN(C(=S)Nc2cccc(Cl)c2)CC1 [TCMDC-135894] | 9.594%
15 | CCCCCCCN1CC[C@@H](CCCc2ccnc3ccc(OCCN4CCNCC4)cc23)[C@@H](CC)C1 [TCMDC-139817] | 103.1%
16 | COc1cc2nc(N3CCC(C(N)=O)CC3)nc(NCc3ccccc3)c2cc1OC [TCMDC-132023] | 16.05%
17 | CCN1CCN(CCCNc2c3ccccc3nc3ccccc23)CC1 [TCMDC-137546] | 84.24%
18 | O=C(Nc1ccc2c(c1)OCO2)NC1CCN(c2ccnc(Nc3ccc(F)cc3)n2)C1 (stereo not drawn) [TCMDC-133605] | -89.44%
19 | CC(=O)Nc1cccc(-c2cn(-c3ccc(OCc4cccc(F)c4)c(Cl)c3)c3ncncc23)c1 [TCMDC-135093] | -24.36%
20 | COc1ccc(NC(=O)Nc2ccc(-c3ccc(-c4nc5ccccc5[nH]4)cc3)cc2)cc1 [TCMDC-133248] | -24.62%
21 | COc1ccc2[nH]cc(C3=CCN(CC4CC4C(=O)c4ccccc4)CC3)c2n1 (stereo not drawn) [TCMDC-136871] | -1.485%
22 | Cc1cccc2[nH]c(-c3ccc(-c4ccc(CN5CCN(CCN6CCOCC6)CC5)cc4)cc3)nc12 [TCMDC-133931] | 6.93%
23 | COc1cc(C(=O)N2C(c3nccs3)C(C(=O)N(OC)C(C)c3ccccc3)CC2(CC(C)C)C(=O)OC(C)(C)C)ccc1C(C)(C)C (stereo not drawn) [TCMDC-135187] | 35.9%
24 | CC(C)N(Cc1ccc(-c2ccc(C(F)(F)F)cc2)cc1)C(=O)Cn1c(CCc2cccc(F)c2F)cc(=O)c2ccc(CCCN3CCCCC3)cc21 [TCMDC-141581] | 119.6%

Row | Structure (SMILES) | % Inhibition
25 | COc1ccc2nccc([C@@H](O)CN3CCC(NC(=O)C(c4cc5ccccc5s4)N4CCN(c5ccccc5OC)CC4)CC3)c2c1 (stereo partly drawn) [TCMDC-140998] | -1.294%
26 | COc1ccc(NC(=O)/C=C/c2ccc(Oc3ccccc3Cl)c([N+](=O)[O-])c2)cc1OCCN(C(C)C)C(C)C [TCMDC-140388] | -71.01%
27 | CN(C)c1ccc(-c2csc(C(=O)NCC3CCN(CCC(C)(C)C)C3)c2)cc1 (stereo not drawn) [TCMDC-134427] | 60.6%
28 | Cc1ccn2cc(-c3ccc(NC(=O)c4ccc(Br)o4)cc3)nc2c1 [TCMDC-124517] | 106.8%
29 | Cc1ccc2[nH]c3c(NCCCN4CCOCC4)ncnc3c2c1 [TCMDC-124068] | -37.8%
30 | CC(C)Oc1ccc2c(c1)OC(c1ccccc1)(C(F)(F)F)NC2=O (stereo not drawn) [TCMDC-123633] | 28.56%
31 | O=C(/C=C/c1ccc(Cl)c(Cl)c1)NCCCCCN1CC[C@H](NC(=O)c2sc3ccccc3c2Cl)C1 [TCMDC-139562] | 48.14%
32 | CN(CCCCCN1CCC(NC(=O)Nc2ccc(Oc3ccccc3)cc2)C1)C(=O)/C=C/c1ccc(Cl)c(Cl)c1 (stereo not drawn) [TCMDC-139532] | -7.519%
33 | NC1CCCN(Cc2ccc(-c3ccc(-c4nc5ccccc5[nH]4)s3)cc2)C1 (stereo not drawn) [TCMDC-133849] | 41.97%
34 | O=C(/C=C/c1ccc(Cl)c(Cl)c1)NCC(CCCN1CCC(c2c[nH]c3ccccc23)CC1)c1ccccc1 (stereo not drawn) [TCMDC-139506] | -7.536%
35 | c1cncc(-c2cc(N3CCc4ccccc4C3)nc(-c3ccncc3)n2)c1 [TCMDC-125419] | 60.68%
36 | O=[N+]([O-])c1ccc2ncnc(Nc3ccc(F)c(Cl)c3)c2c1 [TCMDC-123784] | 0.775%
37 | Nc1ccc(-c2ccc3ccnc(N)c3c2)cn1 [TCMDC-133428] | 40.89%
38 | O=C(/C=C/c1ccc(Cl)c(Cl)c1)NCCCCCN1CCC(NC(=O)Nc2ccc(F)c(F)c2)CC1 [TCMDC-135714] | -48.39%
39 | O=C(Nc1nc2ccc(Cl)cc2s1)c1csnn1 [TCMDC-125073] | -15.98%
40 | COc1ccc2[nH]cc(C3CCN(Cc4ccc(NC(=O)c5ccc(-c6ccccc6)cc5)cc4)CC3)c2c1 [TCMDC-139069] | 7.748%
41 | CN(C)CCCOc1cccc(NC(=O)Nc2ccc(-c3ccccc3)cc2)c1 [TCMDC-139539] | -65.39%
42 | COc1ccc2ncc(F)c(CCN3CC[C@@H](CNCc4cc(C)c5c(c4)OCCO5)C3)c2n1 [TCMDC-136077] | 34.91%
43 | CCCN1CCN(CCCNC(=O)c2cc3c(Cl)nc4ccc(C)cc4c3s2)CC1 [TCMDC-124441] | 16.62%
44 | O=C(Nc1ccc(-c2nc3ccccc3[nH]2)cc1)c1ccc(S(=O)(=O)N2CCCCCC2)cc1 [TCMDC-125712] | -20.46%
45 | CC[C@H](C)[C@H](NC(=O)[C@H](CC1CCCCC1)[C@H](CC)N(O)C=O)C(=O)Nc1ccccn1 [TCMDC-137215] | 2.069%
46 | CCCCNC[C@@H](O)[C@H](Cc1ccccc1)NC(=O)c1cc2c3c(c1)c(CC)cn3CCS(=O)(=O)N2C [TCMDC-135802] | 53.96%
47 | Cc1nc(N)nc(N)c1-c1ccc(Br)c(Br)c1 [TCMDC-137372] | 14.5%
48 | Nc1nc(N)c2c(ccc3c2ncn3Cc2ccccc2)n1 [TCMDC-137749] | 33.84%

Row | Structure (SMILES) | % Inhibition
49 | Cc1cc(OCCCn2ccnc2)ccc1-c1csc(NC(N)=NCc2ccccc2)n1 [TCMDC-138931] | 31.69%
50 | CN1CCC(NCc2cccc(-c3nn(C)c4nc(NC5CCCC5)ncc34)c2)CC1 [TCMDC-134840] | 110.3%
51 | CNC(=O)c1cnc(Nc2ccc(OCC(O)CN(C)C)cc2)nc1Nc1cccc(OC)c1 (stereo not drawn) [TCMDC-141387] | 95.62%
52 | COc1cc(NC(=O)Nc2ccc([N+](=O)[O-])cc2OC)c(OC)cc1Cl [TCMDC-124366] | 14.63%
53 | Cc1cc(O)c(CNC2CCCCC2)cc1C [TCMDC-137589] | -0.1252%
54 | O=C(Nc1ccc(-c2nc3ccccc3[nH]2)cc1)c1ccc(N2CCCC2)c([N+](=O)[O-])c1 [TCMDC-124370] | 0.2157%
55 | Cc1ccc(NC(=O)Nc2ccc(Cn3ncc(N4CCCNCC4)c(Cl)c3=O)cc2)cc1 [TCMDC-133332] | 5.468%
56 | CCn1c2ccccc2c2cc(Cc3cnc(N)nc3N)ccc21 [TCMDC-131929] | 0.5194%
57 | Cc1c(Cn2nc(Cl)c(N3CCNCC3)cc2=O)cccc1NC(=O)Nc1ccc(-c2ccccc2)cc1 [TCMDC-141699] | 65.88%
58 | COc1ccc(NC(=O)c2ccc(-c3nc(-c4ccccc4)cs3)cc2)cc1N1CCN(C)CC1 [TCMDC-138980] | -14.93%
59 | CCOC(=O)c1ccc(N=C2SC(=Cc3cc(Br)ccc3O)C(=O)N2C)cc1 [TCMDC-125656] | 2.309%
60 | CCCN1CCN(c2ccc(NS(=O)(=O)c3ccc(C(=O)Nc4ccc(Cl)cc4)cc3)cc2)CC1 [TCMDC-136351] | 71.9%
61 | CCCN(Cc1nnc(-c2ccco2)o1)C(=O)C1CCN(c2ncc(C(F)(F)F)cc2Cl)CC1 [TCMDC-125335] | -10.32%
62 | Oc1cc2c(cc1CN1CCN(Cc3ccccc3F)CC1)CCC2 [TCMDC-125013] | -13.06%
63 | CNC(=O)C(C)N(c1ccc(Cl)cc1)c1nc(C(C)(C)C)cs1 (stereo not drawn) [TCMDC-125380] | 52.18%
64 | CC[C@H](C)CNC(=O)c1cccc(-c2ccc(CN3CCC(N4CCCC4)CC3)cc2)n1 [TCMDC-134249] | 57.67%
65 | CC(=O)c1sc(Cc2nc3ccccc3s2)nc1C [TCMDC-125337] | 10.02%
66 | CS(=O)(=O)NCCCNCc1ccc(-c2ccc(-c3nc4cc(F)ccc4[nH]3)cc2)cc1.O=C(O)C(F)(F)F [TCMDC-133081] | -74.36%
67 | COc1ccc2ccccc2c1CCCCN1CCN(CC(c2ccc(F)cc2)N2CCC2)CC1 (stereo not drawn) [TCMDC-135867] | 60.92%
68 | O=C(CCCCCNC(=O)c1ccc(O)c(-c2ccc(Cl)c(Cl)c2)c1)NC1CCCCCC1 [TCMDC-140842] | -20.8%
69 | CCc1cn2c3c(cc(C(=O)N[C@@H](Cc4cccc(F)c4)[C@H](O)CNC4CCOCC4)cc13)N(C)S(=O)(=O)CC2 [TCMDC-135661] | 11.24%
70 | CCOc1ccc2nc(C)cc(NN=Cc3ccccc3Cl)c2c1 [TCMDC-142090] | 95.12%
71 | Cc1cccc2nc(-c3ccc(-c4ccc(CNCCCN5CCCC5=O)cc4)s3)[nH]c12.O=C(O)C(F)(F)F [TCMDC-132755] | 11.61%
72 | COc1ccc2c(NN=Cc3cccnc3)cc(C)nc2c1 [TCMDC-142037] | 80.26%
